# MBNL1-CUG inh: inhibitors of human MBNL1 binding to CUG repeat RNA | 0.036% of 280,000 active | Potency, µM (series often up to 57.5 µM), for inactives: at the highest dose activity change, negative = inhibition, usual class: inhibitors | Q9NR56 | TR-FRET MBNL1-His/biotin-(CUG)12 binding, 665/545 ratio; active = well fitted inhibition curve with a large enough effect in the signal ratio, with a control signal flat, not every such curve was filed as active; inconclusive = small, poorly fitted or top-dose-only effect, or effect the other way, or a change in a side signal; inactive = no such curve, though single readings can be large or run the other way; the % refers to the signal ratio; note: potency is the fitted concentration of half-maximal effect; % is set by controls: 0 for no effect and ±100 for the full control effect
#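 TR-FRET between His-tagged MBNL1 and biotin-(CUG)12 RNA, detected with Tb anti-His antibody (0.055 ng/ul) and streptavidin-XL665 (5 nM), 60 min at room temperature. Compounds titrated 92 nM to 58 uM; 665/545 nm ratio normalized to buffer and complex controls.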
# Integrin act MD: activates integrin-mediated alleviation for muscular dystrophy. alpha7betagal myoblasts, beta-gal FDG fluorescence, 48 h. Potency, µM (titrated, usually from 38.3 µM), without a hit: top-dose activation, most hits filed as activators. 0.064% of 350,000 active;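 note: potency is the fitted concentration of half-maximal effect; 100% = response of the positive control SU9516; nearly all actives have a fitted effect of over 60% in size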
#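 alpha7betagal+/- myoblasts (passage 13, 250/well) treated 48 h at 37C with compounds at 1:260 dilution of DMSO stock. Lysed, then beta-galactosidase activity read as FDG fluorescence (ex 480/em 540) after 30 min, with pre-read for autofluorescence.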
# PTHR1 ag: activates the human parathyroid hormone receptor PTHR1; HEK293 GP2 PTHR1 cells, GloSensor cAMP luminescence, 1 h; Potency, µM (doses to about 115 µM), inactives show top-dose activation, most hits filed as activators; 0.075% of 410,000 active; note: potency is the fitted concentration of half-maximal effect; nearly all actives have a fitted effect of over 55% in size
#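 HEK-293-derived GP2 cells expressing PTHR1 and a GloSensor cAMP reporter, 3,000/well, plated overnight, given luciferin plus IBMX (each 0.5 mM as added) for 1 h at 37 °C, then compound for 1 h at 37 °C. Luminescence was read after 15 min at room temperature.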
# DRD3 agonist: agonists of human D3 dopamine receptor. D3R DiscoveRx beta-arrestin cells, luminescence, 90 min. max activation, %. 0.58% of 410,000 active. AID 652048; in the data active = max activation above about 30%; note: 0% is about no effect
# Target sequence (P35462 whole entry, looked up): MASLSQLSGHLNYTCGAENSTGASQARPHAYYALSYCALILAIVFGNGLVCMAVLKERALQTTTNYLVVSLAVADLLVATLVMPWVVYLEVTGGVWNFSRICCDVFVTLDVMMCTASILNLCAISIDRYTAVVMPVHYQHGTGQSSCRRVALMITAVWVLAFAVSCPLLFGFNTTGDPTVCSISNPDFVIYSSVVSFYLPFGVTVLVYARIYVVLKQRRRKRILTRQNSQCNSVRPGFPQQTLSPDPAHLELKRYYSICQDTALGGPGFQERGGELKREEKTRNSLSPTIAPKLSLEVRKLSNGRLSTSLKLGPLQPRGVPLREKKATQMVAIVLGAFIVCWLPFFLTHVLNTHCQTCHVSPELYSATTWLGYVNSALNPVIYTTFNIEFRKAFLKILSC
#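 Agonist mode: compounds and dopamine controls were applied to plated cells for 90 min at 37 degrees C after an overnight attachment at 1500 cells/well. Luminescent read-out followed 30 - 60 minutes at room temperature with DiscoveRx detection reagent.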
# D3 antag: D3 dopamine receptor (human) antagonism; P35462; D3R cells, DiscoveRx beta-arrestin luminescence, antagonist mode; stronger effect = lower value; 2.5% of 360,000 active; max response, negative = inhibition, %; AID 652054; in the data active = max response below about -50%; inconclusive = no clear call, values can overlap the other calls; note: % is set by controls: 0 for no effect and ±100 for the full control effect
#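 Cells plated overnight at 1500 cells/well, then exposed to library compounds with dopamine controls for 90 minutes at 37 degrees C. DiscoveRx reagent added for 30–60 minutes at room temperature; luminescence read, quantitative HTS format.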
# CBFb RUNX1 block: CBF-beta/RUNX1 interaction disruption | Q01196+Q13951 | AlphaScreen CBFb-His/RUNX1-biotin binding, biochemical | AID 1477 | 230,000 tested, under 10 active | Potency, µM (series often up to 59.8 µM), for the others: top-dose activity, negative = inhibition, actives largely listed as inhibitors; note: % of control where 0% means no effect
#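 His-tagged CBF-beta and biotinylated RUNX1 (30 nM each) were premixed 20 min at room temperature, exposed to compound for 15 min, then given nickel-chelate and streptavidin AlphaScreen beads (50 ng each). After 90 min, AlphaScreen signal was read.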
# Numbers without * were called inactive; i = inactive; ? = inconclusive; / = no result given; [ ] = remark or other dose. The list is not random: actives were taken first. Their share in the collection is about 2.8%. Unless noted, calls come from the whole dose curve; as a rule, active = well fitted curve in the direction sought with a large enough effect; inconclusive = small, poorly fitted or top-dose-only effect, or another doubt; inactive = no such curve, though single readings can be large; an effect the other way counts as inactive or inconclusive.
SMILES,MBNL1-CUG inh,Integrin act MD,PTHR1 ag,DRD3 agonist,D3 antag,CBFb RUNX1 block
CCC(O)(CCN1CCCCC1)c1ccccc1 (stereo not drawn),9%,10%,i,4,15,-1%
O=C(NCCN1CCC(n2c(=O)[nH]c3ccccc32)CC1)c1cccnc1,/,/,1%,-11,-17,/
O=C(NCCNC1CCC(c2ccccc2)CC1)c1ccc(F)cc1 (stereo not drawn),-6%,?,i,-35,-92*,3%
CC(c1ccco1)N(C(=O)c1ccc(F)cc1)c1ccccn1 (stereo not drawn),-2%,-10%,i,0,-15,-7%
Cc1cc(=O)oc2cc(OCC(=O)NC(Cc3c[nH]c4ccc(O)cc34)C(=O)O)c(Cl)cc12 (stereo not drawn),-3%,19%,-19%,31*,12,/
C=CC[C@@H](CC(=O)N(CCO)Cc1ccccc1)C(=O)N[C@@H](C)COC(=O)[C@@H](CC=C)CC(=O)OC(C)(C)C,/,35%,-58%,4,17,/
CC(=O)Nc1ccc(NC(=O)COc2c(C)cc(Br)cc2C)cc1,1%,3%,-43%,-1,-3,7%
O=C(O)c1cc(O)c2c(c1)[C@@H]([C@H]1c3cc(C(=O)O)cc(O)c3C(=O)c3c(O[C@@H]4O[C@H](CO)[C@@H](O)[C@H](O)[C@H]4O)cccc31)c1cccc(O[C@@H]3O[C@H](CO)[C@@H](O)[C@H](O)[C@H]3O)c1C2=O,/,34%,-87%,-20,-50*,/
C[N+](C)(C)CCC(=O)N1C/C(=C/c2ccccc2)C(=O)/C(=C\c2ccccc2)C1,/,-52%,i,1,12,/
Cc1cc(C)cc(NC(=O)c2c(C)oc3nc(C)nc(N4CCCC4)c23)c1,/,/,-23%,10,/,/
CCN(CC)c1ccc(N=Nc2nn(C)c(C)c2[N+](=O)[O-])cc1,/,-30%,-25%,-14,-59*,/
COc1ccc(C(=O)N/N=C/c2sc3ccccc3c2O)cc1,?,-58%,-9%,-17,-51*,?
O=c1oc2ccccc2nc1/C=C(O)/C=C\c1ccccc1,9%,-38%,-11%,2,-55*,-10%
COC(=O)c1ccc(NC(=O)c2cccc(OC)c2)cc1,-5%,25%,i,-2,20,-1%
CCCCNC(=O)N1CCc2ccccc2C1,-14%[11.5 µM],-10%,-17%,-9,-11,12%
CCOC(=O)CCC(NC(=O)CCCCC(=O)NC(CCC(=O)OCC)C(=O)OCC)C(=O)OCC (stereo not drawn),-11%,-17%,i,1,1,2%
CCCCn1c(N)c(N(CCC(C)C)C(=O)c2ccc(C)c(S(=O)(=O)N3CCOCC3)c2)c(=O)[nH]c1=O,/,-22%,-21%,3,7,/
CC1(Oc2ccc(F)cc2)CCN(Cc2ccccc2OC(F)F)C1 (stereo not drawn),/,/,i,-2,-12,/
COc1cccc(N2CCN(C(=O)C3CCC(CNS(=O)(=O)c4ccc(Br)s4)CC3)CC2)c1 (stereo not drawn),/,/,-26%,7,/,/
CCCN(CCC)C(=O)CSc1nc2n[nH]c(C)c2c(=N)n1-c1ccc(OCC)cc1,-8%,12%,i,2,-50*,0%
CCOC(=O)CC(S(=O)(=O)c1ccccc1)S(=O)(=O)c1ccccc1,/,-67%,-57%,-13,-95*,/
O=C(C[C@@H]1C[C@@H]2c3cc(NC(=O)C4CCOCC4)ccc3O[C@@H]2[C@H](CO)O1)NCc1ccccn1,/,-7%,-12%,-3,12,/
CCN(CC(=O)Nc1ccc([N+](=O)[O-])cc1OC)c1ccccc1,?,-4%,i,-2,-68*,-18%
COc1cccc(NC(=S)N/N=C2/CCCCc3ccccc32)c1,-5%,-24%,0%,-16,-60*,?
O=C(O)C1SCCN1S(=O)(=O)c1ccc2ccccc2c1 (stereo not drawn),9%,14%,i,1,11,-2%
CC(=O)Nc1c(C(=O)Nc2ccccc2F)oc2ccccc12,/,/,-74%,-15,/,/
O=C(N/N=C/c1ccc[nH]1)c1sc2ccccc2c1Cl,?,-26%,i,-30,-65*,-5%

# Bioassay records deposited in PubChem BioAssay by National Center for Advancing Translational Sciences (NCATS).
